# An excerpt weighted towards active compounds, which were near 1.5% of everything screened.
# WRN helicase inh = blocks human WRN helicase | Q14191 | WRN helicase unwinding, fluorescent forked duplex, kinetic | Potency, µM (highest dose often 114 µM), inactives show at the highest dose activity change, negative = inhibition, actives largely listed as inhibitors | actives 0.46% (n = 360,000); also: potency is read from the fitted curve at half-maximal effect; nearly all actives have a fitted effect of over 55% in size
#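 Kinetic fluorescence helicase assay: unwinding of a quenched forked DNA duplex (100 nM final) with 2 mM ATP final raises red fluorescence (525/598 nm). Compounds sat 15 min at room temperature with 20 nM WRN beforehand.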
# Tb PFK inh = T. brucei PFK enzyme inhibition | O15648 | T. brucei PFK, ADP-Glo luminescence | Potency, µM (doses to about 57.5 µM), for the others: at the top dose activity, negative = inhibition, hits mostly inhibitors | actives 0.17% (n = 330,000);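 also: potency is read from the fitted curve at half-maximal effect; 0% = uninhibited 1x PFK enzyme wells and -100% = no-enzyme wells; nearly all actives have a fitted effect of over 60% in size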
#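 Activity is normalized to no-enzyme wells (full inhibition) and 1.25 nM enzyme wells (no inhibition). Reaction: 0.5 mM F6P, 0.1 mM ATP, 45 min RT, ADP-Glo luminescence; concentration-response curves fitted and classed by quality.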
# Tb PGK inh = inhibitors of T. brucei phosphoglycerate kinase; P07378; PGK/GAPDH coupled, Kinase-Glo luminescence, 60 min; Potency, µM (top dose mostly 57.5 µM), inactives show at the highest dose activity change, negative = inhibition, actives largely listed as inhibitors; actives 0.043% (n = 380,000); AID 602233; also: potency is read from the fitted curve at half-maximal effect; nearly all actives have a fitted effect of over 60% in size
#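 Recombinant glycosomal PGK reaction used 1,3-bisphosphoglycerate generated in-well by GAPDH (100nM final) in 100mM TEA pH 7.6, 5mM MgCl2, 0.01% Tween-20. After 60 minutes at room temperature, ATP was read by Kinase-Glo Plus luminescence end-point.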
# TDP1 inh = TDP1 (human) enzyme inhibition; Potency, µM (highest dose often 130 µM), inactives show at the top dose activity change, negative = inhibition, actives largely listed as inhibitors; recombinant TDP1, AlphaScreen DNA substrate cleavage; actives 0.28% (n = 350,000); Q9NUW8; AID 485290; also: potency is read from the fitted curve at half-maximal effect; nearly all actives have a fitted effect of over 40% in size
#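 Recombinant E. coli-expressed Tdp1 (1 nM) preincubated with compound 15 min at RT, then 5'-biotin/3'-phosphotyrosine-FITC DNA substrate (15 nM) added for 5 min. AlphaScreen beads (10 ug/ml) added, 10 min RT; tyrosine-FITC cleavage read as signal loss.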
# PI5P4K alpha inh = blocks human PI5P4K alpha kinase activity | P48426 | max response, % | actives 1.2% (n = 330,000) | PI5P4Kalpha enzyme, ADP-Glo luminescence, 60 min; active compounds read low; active = max response of -50% or lower; inconclusive = between -30% and -50%; inactive = -30% or higher; also: value at the top dose of about 77 µM
#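 Quantitative HTS of the MLSMR library against PI5P4Kalpha with substrate. ATP added last at 5 microM final; room temperature, 60 minutes. Remaining ATP depleted, ADP converted and read as luminescence.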
# FEN1 inh = human FEN1 inhibition; P39748; Recombinant FEN1 flap cleavage, fluorescence, 15 min; actives 0.35% (n = 390,000); Potency, µM (series often up to 114 µM), without a hit: at the top dose activity change, negative = inhibition, actives largely listed as inhibitors; also: potency is read from the fitted curve at half-maximal effect; nearly all actives have a fitted effect of over 65% in size
# Target sequence (P39748 whole entry, looked up): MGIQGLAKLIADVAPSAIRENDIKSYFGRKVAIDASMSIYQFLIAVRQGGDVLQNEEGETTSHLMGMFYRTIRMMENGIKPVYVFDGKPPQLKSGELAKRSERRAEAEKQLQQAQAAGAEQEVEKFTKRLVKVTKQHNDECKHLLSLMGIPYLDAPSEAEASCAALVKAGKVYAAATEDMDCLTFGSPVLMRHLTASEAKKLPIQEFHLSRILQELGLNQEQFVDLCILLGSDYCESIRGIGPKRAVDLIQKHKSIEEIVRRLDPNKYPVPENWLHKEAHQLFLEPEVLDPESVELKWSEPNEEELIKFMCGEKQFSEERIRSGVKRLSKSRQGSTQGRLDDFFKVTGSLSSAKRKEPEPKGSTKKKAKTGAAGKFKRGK
#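 Concentration–response screening of FEN1 (10 nM): 15 min compound preincubation at room temperature, reaction started with 50 nM substrate and read at 0 and 15 min. Corrected, normalized data were fitted by a four-parameter Hill equation.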
# The depositor's hits bear a star; i = inactive; ? = inconclusive; · = no result shown; [ ] = remark or other dose. Unless noted, calls follow the shape of the dose curve; as a rule, active = well fitted curve in the direction sought with a large enough effect; inconclusive = small, poorly fitted or top-dose-only effect, or another doubt; inactive = no such curve, though single readings can be large; an effect the other way counts as inactive or inconclusive. Unless noted, % is scaled to controls: 0 for no effect and ±100 for the full control effect.
SMILES,WRN helicase inh,Tb PFK inh,Tb PGK inh,TDP1 inh,PI5P4K alpha inh,FEN1 inh
CS(=O)(=O)c1ccc(NC(=O)CCCc2nc3ccccc3c(=O)[nH]2)cc1,9.3%,-0.2%,9.0%,·,-1.4,-7.7%
COc1cccc(C2c3c(ncn(-c4cccc(C)c4)c3=N)Oc3ccc4ccccc4c32)c1 (centres undefined),·,·,·,4.2%,·,·
O=c1[nH][nH]c(=S)n1C1CCCCC1,56.2µM*,12.7%,i,2.4%,-69.4*,?
CSc1nsc(SCC(=O)Nc2ccc(F)cc2)n1,5.8%,-3.3%,3.0%,·,5.5,-2.3%
COc1ccc(C(=O)O/N=C(\C)c2ccccc2)cc1,-0.4%[57.1 µM],-12.8%,22.4µM*,3.2%,?,-7.5%
CONC(=O)C[C@@H](C#N)NC(=O)[C@@H]1CCCN1C(=O)[C@@H](NC(=O)c1ccc(N)c(Cl)c1)C(C)(C)C,·,·,·,-5.9%,·,·
C=CCn1c(SCc2ccc(Br)cc2F)nc2cc(C(=O)O)ccc2c1=O,-9.4%,18.3%,-15.7%,9.5%,-60.5*,-6.6%
Cn1c2ccccc2c2ccc3c(c21)C(=O)C=CC3=O,?,·,-10.6%,·,-72.4*,?
O=C(O)CSc1ncnc2nc[nH]c12,-4.2%,0.1%,-4.0%,-1.1%,?,-1.2%
O=C(CSc1nnc(SCc2cccc3ccccc23)s1)Nc1ccc(C(=O)O)cc1,?,3.1%,-7.1%,3.1%,-92.9*,-5.2%
N#CCC(=O)Nc1ccc(C(=O)OCC(=O)N2CCN(C(=O)c3ccco3)CC2)cc1,?,?,5.1%,44.7µM*,-21.9,-21.2%
Nc1cc2c3c(cccc3c1)C(=O)N(CCN1CCCC1)C2=O,6.9%[11.6 µM],-18.6%,-6.5%,4.7%,-1.1,25.1µM*
Cc1ccc(-n2sc3cc(F)ccc3c2=O)c(C)c1,-7.0%,·,0.6%,·,-87.2*,·
CCCCc1nn2c(=O)cc(COC(=O)C3CCCCC3)nc2s1,·,·,-3.8%,5.8%,·,17.3%
N#C/C(=C\c1cc(Cl)c(OCc2ccc(Cl)cc2)c(Cl)c1)C(N)=O,·,4.7%,·,·,·,·
COc1cc2c(NC3CCN(C(C)C)CC3)nc(N3CCCN(C)CC3)nc2cc1OCCCN(C)C,·,·,·,·,·,31.6µM*
Cc1ccc(S(=O)(=O)N2CCCCC2)cc1C(=O)Nc1ccc(S(=O)(=O)Nc2ncccn2)cc1,?,-1.6%,-22.9%,31.6µM*,?,?
Nc1nc2ncc(C(=O)c3cc(F)ccc3O)cc2s1,-1.7%,0.0%,0.4%,0.0%,-24.8,-4.4%
[O-][n+]1c2ccccc2[n+]([O-])c2cc(O)ccc21,?,-6.4%,?,·,-54.2*,?
CC1=Nc2ccccc2/C1=C/c1c(N)n2c(S(=O)(=O)CC(C)C)nsc2nc1=O,?,22.9%,-10.7%,2.3%,-65.2*,-28.3%
Cc1ccc(NS(=O)(=O)c2cc3c(cc2-c2ccsc2)NC(=O)CO3)cc1C,·,·,·,0.2%,·,·
COc1ccc(OC2C=CC(C#Cc3ccc(F)cc3F)OC2CO)cc1 (centres undefined),·,·,·,-2.6%[21 µM],·,·
CCOC(=O)Cc1csc(NC(=O)Cc2ccccc2)n1,-3.3%,-1.2%,3.5%,2.8%,8.8,13.2%
CCOC(=O)CSC1=NC(=O)/C(=C/c2ccc(Br)cc2)S1,-28.3%,-1.8%,i,8.1%,-54.5*,1.8%
COc1ccc(N=C2NC(=O)/C(=C/c3ccco3)S2)cc1,-8.2%,1.0%,-5.5%,0.6%,-27.3,-5.5%
SMILES,WRN helicase inh,Tb PFK inh,Tb PGK inh,TDP1 inh,PI5P4K alpha inh,FEN1 inh
O=C(CSc1nnc(SCc2ccccc2)s1)N/N=C/c1ccc(C(=O)O)cc1,-9.2%,0.1%,-0.6%,6.0%,-6.7,1.9%
O=C1C=CC(=O)C2=C1C1c3ccccc3C2c2ccccc21,·,·,·,5.7%,·,·
COc1ccccc1C1NC(c2ccc3c(c2)OCO3)=CC(c2ccccc2O)N1 (centres undefined),·,·,·,1.5%,·,7.0%
O=C(COc1ccccc1C(=O)Nc1ccccc1)Nc1ccc(-c2ccccc2)cc1,·,·,·,·,·,-6.8%
COc1cccc(C(=O)NC(=S)Nc2ccc3c4c(cccc24)CC3)c1,-8.9%,2.2%,5.2%,4.1%,0.5,-15.1%
c1ccc(Nc2nnc(SCc3cccc4ccccc34)s2)cc1,-31.4%,4.5%,-1.3%,-0.7%,?,-8.8%
O=S(=O)(c1ccc(NC(=S)N/N=C/c2ccc(O)c(O)c2)cc1)N1CCOCC1,-26.5%,-10.8%,-6.6%,6.2%,-23.3,0.0%
Cc1nn(-c2ccc(F)cc2)c(Cl)c1/C=N/NC(=O)c1cccs1,-12.9%,3.4%,-2.0%,79.4µM*,-6.1,-2.0%
C=C(C)C(=O)Nc1cccc(C2=NOC3(C2)C[C@@H](C(N)=O)N(C(=O)C2(C)CC2)C3)c1 (some centres undefined),?,1.51µM*,?,11.2µM*,-28.8,?
O=C(O)CC1Sc2ccccc2NC1=O (centres undefined),-1.0%,2.4%,-2.6%,6.8%,-7.1,2.5%
Cc1nnc(NC(=O)CSCc2cc(=O)c3ccccc3[nH]2)s1,·,?,-7.8%,39.8µM*,·,-21.1%
CC1=C/C(=C(/c2ccc(O)c(C)c2)c2ccccc2S(=O)(=O)O)C=CC1=O,-20.1%,0.5%,-10.3%,10.6%,-3.8,?
O=C(O)CCCN1C(=O)/C(=C\c2ccc(-c3nc4ccccc4s3)o2)SC1=S,-35.4%[11.6 µM],-20.4%,?,?,-19.5,35.5µM*
N/C(Cc1ccc([N+](=O)[O-])cc1)=N\OC(=O)COc1cccc2ccccc12,-4.9%,0.3%,-0.1%,1.5%,·,-25.7%
O=S(=O)(/N=S1/CC=CCN1S(=O)(=O)c1ccccc1)c1ccccc1 (centres undefined),44.7µM*,?,0.3%,12.4%,?,?
O=C(COC(=O)CCC(=O)c1ccc(F)cc1)NCc1ccc(Cl)cc1,-5.1%,-7.2%,13.1%,-1.1%,-1.0,-12.3%

# High-throughput results as filed in PubChem BioAssay.
